Data on 14 molecules can be found in PubChem BioAssay.

The source made the active and inactive calls.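 How the source made its calls, unless noted: active means fluorescence slope higher than the sample average by over 3 SD (cut at about -0.22 in these data, passing the limit was not always enough); inactive means the rest.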

Assay [1] is described as follows: inhibitors of TNFa-induced NFkB p65 translocation, primary screen, imaging, HUVEC, MLSMR starter and 10KST1 sets (AID 438;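 active means inhibition above 20% together with a positive visual image hit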;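 further: compound added about 3h40 before a 20 min TNFalpha stimulation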;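 on inhibition: signal is the nuclear over cytoplasmic p65 intensity ratio per well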). The settings on record: HUVEC TNFa-induced p65 nuclear translocation; cell count: measured here: nuclei count (cytotoxicity indicator), at 2.08 µM; inhibition: at 2 µM, stronger effect = higher value, 0% TNFa-plus-vehicle, 100% no-TNFa wells.
Assay [2] in a line: inhibitors of mutant huntingtin aggregation, primary screen, imaging, exon1htt(103Q)mCFP cells, high-content imaging (AID 483;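 active means visual image review flags a hit and inhibition of aggregation exceeds 20%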;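 further: compound exposure lasted 3 days before fixation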;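 on nuclei count: percent of the per-plate median nuclei count of sample wells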). The note with it: exon1htt(103Q)mCFP cell line, aggregate imaging, at 2 µM; inhibition of aggregation: stronger effect = higher value; nuclei count: measured here: cell count, toxicity.
A short description of assay [3]: inhibitors of E-selectin induction by TNFa, primary screen, imaging, HUVEC, immunofluorescence, MLSMR starter and 10KST1 sets (AID 487;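 active means visually confirmed hit in the image check and inhibition above 20%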;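 on inhibition: signal is fraction of cell area covered by stained E-selectin grains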;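 on nuclei count: 100% = median nuclei count of all wells on the same plate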). The settings on record: HUVEC TNFalpha-induced E-selectin immunofluorescence imaging, at 2 µM; inhibition: stronger effect = higher value; nuclei count: measured here: cell number, toxicity.
Assay [4] concerns the target Voltage-gated potassium channel subunit beta-2 (Rattus norvegicus) (UniProt P62483). Briefly: KvBeta enzyme negative modulators, primary screen, biochemical, NADPH fluorescence (AID 622).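 Further: slope of raw intensity against log time taken from 70 to 1610 s.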 The note with it: recombinant KvBeta, 4-cyanobenzaldehyde reduction, at 10 µM, stronger effect = higher value.
For assay [5] the target is unchanged. Briefly: KvBeta positive modulators, primary screen, biochemical, NADPH fluorescence (AID 623;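 active means NADPH fluorescence slope more negative than the mean of all samples by about 3 SD, 99.7% confidence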;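 further: fluorescence intensity change per second fitted from 20 to 320 s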). The note with it: Recombinant KvBeta, NADPH fluorescence decrease slope, 10 min; at 10 µM; stronger effect = lower value.
The target in assay [6] is Alpha-2C adrenergic receptor (Homo sapiens) (UniProt P18825). Description: modulators of alpha2C/GIRK thallium flux, primary screen, cell-based, HEK293 alpha2C/GIRK1/2 (AID 624;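 active means fluorescence slope after compound addition differing from the mean of all screened samples at 99.7% confidence, in either direction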;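 further: slope of fluorescence ratio to pre-addition baseline per second over 15 to 24 s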). The note with it: thallium flux BTC fluorescence, at 10 µM, actives lie on both sides.
Alpha-2C adrenergic receptor (Homo sapiens), sequence (P18825 whole entry, looked up): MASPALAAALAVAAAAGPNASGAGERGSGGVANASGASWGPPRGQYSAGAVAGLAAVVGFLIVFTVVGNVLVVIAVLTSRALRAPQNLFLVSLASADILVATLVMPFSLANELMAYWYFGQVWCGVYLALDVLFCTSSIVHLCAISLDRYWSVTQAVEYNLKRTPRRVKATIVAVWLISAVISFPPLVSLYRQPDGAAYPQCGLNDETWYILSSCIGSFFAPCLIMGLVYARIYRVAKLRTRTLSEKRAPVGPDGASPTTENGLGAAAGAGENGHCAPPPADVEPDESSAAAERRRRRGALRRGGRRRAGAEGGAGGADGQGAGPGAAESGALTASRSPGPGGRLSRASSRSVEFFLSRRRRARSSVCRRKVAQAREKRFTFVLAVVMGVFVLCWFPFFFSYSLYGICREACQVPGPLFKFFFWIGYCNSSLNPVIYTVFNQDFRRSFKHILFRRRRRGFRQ
Assay [7] is described as follows: inhibitors of Sendai virus-induced IRF3 signaling, primary screen, TLR/RLR signaling modifier project, cell-based, Sendai virus stimulus, luciferase, 10K MLSCN set (AID 602276;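 active means inhibition at or above 50% at 10 µM; inactive means inhibition below 50%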;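 further: firefly luciferase from ISG56 promoter only with Renilla not read in this screen; 0% = Sendai virus plus DMSO and 100% = medium plus DMSO without virus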). The note with it: HEK293 RL24 IRF3 luciferase reporter, at 10 µM, stronger effect = higher value.
The nature of assay [8]: inhibitors of poly I:C-induced TLR3 signaling, primary screen, cell-based, poly I:C stimulus, luciferase, 10K MLSCN set (AID 602277;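 active means inhibition of the reporter signal at or above 50%; inactive means inhibition below 50%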). The note with it: HEK293-TLR3 RL24 IRF3 luciferase reporter, at 10 µM, stronger effect = higher value.

Voltage-gated potassium channel subunit beta-2 (Rattus norvegicus), sequence (P62483 whole entry, looked up): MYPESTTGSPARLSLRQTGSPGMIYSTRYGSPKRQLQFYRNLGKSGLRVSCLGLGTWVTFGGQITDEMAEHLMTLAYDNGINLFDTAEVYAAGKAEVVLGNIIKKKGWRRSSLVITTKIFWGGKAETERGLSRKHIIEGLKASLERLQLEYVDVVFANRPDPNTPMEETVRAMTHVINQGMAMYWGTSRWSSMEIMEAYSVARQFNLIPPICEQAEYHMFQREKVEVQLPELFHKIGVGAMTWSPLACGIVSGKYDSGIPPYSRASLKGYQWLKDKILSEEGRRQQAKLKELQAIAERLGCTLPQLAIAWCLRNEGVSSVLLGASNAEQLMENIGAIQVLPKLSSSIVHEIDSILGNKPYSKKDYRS

Take `CCc1cc(=O)n2[nH]c(C)c(-c3ccccc3OC)c2n1`: the cell count in assay [1] is 595. The inhibition in assay [1] was 2.8% (inactive); in assay [3] it was -38.4% (inactive); in assay [7], 4.14% (inactive); in assay [8], 16.3% (inactive). Also, the inhibition of aggregation in assay [2] is 42.7% (inactive). Further, the results for the nuclei count in assay [2] and in assay [3] were 64.6% and 96.2%, respectively. Also, in assay [4], the fluorescence slope is -0.592 (inactive). Also, the NADPH fluorescence slope in assay [5] was -2.9e-05 (inactive). Besides, in assay [6], the slope was 0.00657 (inactive).

Regarding `Cc1csc(NC(=O)C2CCCO2)n1` (centres undefined), the cell count in assay [1] came to 725. Further, the inhibition in assay [1] is -11.4% (inactive); in assay [3] it was -133% (inactive); in assay [7] it was -2.56% (inactive); in assay [8], 17.7% (inactive). Further, in assay [2], the inhibition of aggregation is -7.3% (inactive). The nuclei count in assay [2] worked out at 101%; in assay [3], 134%. Besides, the fluorescence slope in assay [4] was -0.494 (inactive). Moreover, the NADPH fluorescence slope in assay [5] is -5.6e-05 (inactive). Besides, in assay [6], the slope was 0.00887 (inactive).

In the case of `Cc1[nH]c2ccccc2c1Cc1nnc(SCC(=O)NCc2ccco2)o1`, the cell count in assay [1] is 428. The inhibition was -7.7% (inactive) in assay [1], -24.9% (inactive) in assay [3], -11.7% (inactive) in assay [7] and -28.3% (inactive) in assay [8]. Besides, in assay [2], the inhibition of aggregation is 12.9% (inactive). For the same molecule, the nuclei count in assay [2] amounted to 83.4%; in assay [3] it was 87%. In addition, the fluorescence slope in assay [4] was -0.436 (inactive). In assay [5], the NADPH fluorescence slope is 1.9e-05 (inactive). The slope in assay [6] was 0.0061 (inactive).

For `CCN(CC)C(=O)C1CCCN(c2ncnc3c2cnn3-c2ccc(Cl)cc2)C1` (centres undefined), in assay [1], the cell count was determined as 745. For the same molecule, the inhibition in assay [1] is -5.2% (inactive); in assay [3], -21.1% (inactive); in assay [7], 10.8% (inactive); in assay [8] it was 53.6% (active). In addition, the inhibition of aggregation in assay [2] is 0.8% (inactive). The nuclei count in assay [2] was 103%; in assay [3] it was 109%. For the same molecule, the fluorescence slope in assay [4] is -0.543 (inactive). In addition, the NADPH fluorescence slope in assay [5] is -1.7e-05 (inactive). Besides, in assay [6], the slope was 0.00713 (inactive).

`Cc1[nH]nc2c1C1(C(=O)N(Cc3ccc(Cl)cc3)c3ccccc31)C(C#N)=C(N)O2` (centres undefined): the cell count in assay [1] is 358. Further, the inhibition is 1.4% (inactive) in assay [1], -24.6% (inactive) in assay [3], 12.5% (inactive) in assay [7] and 0.315% (inactive) in assay [8]. For the same molecule, the inhibition of aggregation in assay [2] is -1.1% (inactive). The values for the nuclei count in assay [2] and in assay [3] were 101% and 114%, respectively. In addition, the fluorescence slope in assay [4] is -0.338 (inactive). In addition, the NADPH fluorescence slope in assay [5] was -3.4e-05 (inactive). The slope in assay [6] was 0.00523 (inactive).

Consider `O=c1oc2ccccc2c2nccnc12`, for which the cell count in assay [1] came out at 410. The inhibition is 2.1% (inactive) in assay [1], -5.2% (inactive) in assay [3], 5.7% (inactive) in assay [7] and 27.5% (inactive) in assay [8]. Further, the inhibition of aggregation in assay [2] is 2.2% (inactive). For the same molecule, the nuclei count in assay [2] is 104%; in assay [3] it was 107%. For the same molecule, the fluorescence slope in assay [4] was -0.456 (inactive). Also, in assay [5], the NADPH fluorescence slope is -3.3e-05 (inactive). Besides, in assay [6], the slope is 0.00253 (inactive).

`O=C(CSc1ncnc2nc[nH]c12)c1ccc(Cl)cc1`: the cell count in assay [1] amounted to 728. For the same molecule, the inhibition in assay [1] was -12.4% (inactive); in assay [3], 5.4% (inactive); in assay [7], -2.82% (inactive); in assay [8] it was -23.1% (inactive). Also, in assay [2], the inhibition of aggregation was 9.4% (inactive). In addition, the nuclei count was 101% in assay [2] and 95% in assay [3]. The fluorescence slope in assay [4] was -0.5 (inactive). Moreover, in assay [5], the NADPH fluorescence slope is -1.4e-05 (inactive). In addition, the slope in assay [6] was 0.00583 (inactive).

Consider `CCC(C)(C)n1nnnc1C(c1ccc(OC)c(OC)c1)N1CCN(c2ccc(F)cc2)CC1` (centres undefined), for which the cell count in assay [1] came out at 406. For the same molecule, the inhibition in assay [1] was 4% (inactive); in assay [3], 10.4% (inactive); in assay [7], 14% (inactive); in assay [8], 43.5% (inactive). In addition, the inhibition of aggregation in assay [2] is -1% (inactive). Moreover, the nuclei count in assay [2] was determined as 96.8%; in assay [3] it was 106%. Moreover, the fluorescence slope in assay [4] is -0.442 (inactive). Besides, the NADPH fluorescence slope in assay [5] was -2.6e-05 (inactive). Also, the slope in assay [6] was 0.00413 (inactive).

Turning to `CC1=C(C(=O)N2CCCCC2)C2(CCC(C)CC2)OC1=O` (centres undefined), the cell count in assay [1] stood at 759. Besides, the inhibition in assay [1] is -1.1% (inactive); in assay [3], -27.8% (inactive); in assay [7] it was 15.2% (inactive); in assay [8] it was 20.4% (inactive). In addition, in assay [2], the inhibition of aggregation is -11.5% (inactive). Also, the nuclei count in assay [2] worked out at 118%; in assay [3] it was 120%. The fluorescence slope in assay [4] was -0.524 (inactive). In addition, in assay [5], the NADPH fluorescence slope is -1.1e-05 (inactive). Moreover, the slope in assay [6] is 0.00741 (inactive).

For the molecule `O=C(NC1=NCCS1)c1nc(-c2ccccc2)n(-c2ccccc2)n1`, the cell count in assay [1] worked out at 495. For the same molecule, the inhibition in assay [1] was 4.7% (inactive); in assay [3] it was -60.7% (inactive); in assay [7] it was 8.38% (inactive); in assay [8], 11.1% (inactive). For the same molecule, the inhibition of aggregation in assay [2] is 1% (inactive). In addition, the nuclei count in assay [2] is 109%; in assay [3], 113%. Moreover, the fluorescence slope in assay [4] was -0.405 (inactive). In addition, the NADPH fluorescence slope in assay [5] was -4.9e-05 (inactive). In assay [6], the slope was 0.00535 (inactive).

Take `Nn1c(SCC(=O)Nc2ccc3c(c2)OCO3)nnc1C1CC1`: the cell count in assay [1] is 363. Moreover, the inhibition is 4.8% (inactive) in assay [1], -16% (inactive) in assay [3], 4.52% (inactive) in assay [7] and 17.1% (inactive) in assay [8]. The inhibition of aggregation in assay [2] was 0.8% (inactive). Further, the nuclei count in assay [2] stood at 100%; in assay [3], 111%. In addition, the fluorescence slope in assay [4] was -0.574 (inactive). In assay [5], the NADPH fluorescence slope was -5.7e-05 (inactive). Besides, the slope in assay [6] was 0.00672 (inactive).

Take `CC1CN(C(=O)c2scc3c2OCCO3)CC(C)O1` (centres undefined): the cell count in assay [1] stood at 190. In addition, the inhibition in assay [1] is -5.4% (inactive); in assay [3], 11.5% (inactive); in assay [7] it was 17.3% (inactive); in assay [8], 20.4% (inactive). The inhibition of aggregation in assay [2] was 0.7% (inactive). Also, the results for the nuclei count in assay [2] and in assay [3] were 75% and 77%, respectively. Further, the fluorescence slope in assay [4] is -0.598 (inactive). For the same molecule, the NADPH fluorescence slope in assay [5] was -1.6e-05 (inactive). The slope in assay [6] was 0.00693 (inactive).

As for `CCCCc1cc(=O)oc2cc(OCC(=O)N(CC)CC)c(Cl)cc12`, in assay [1], the cell count amounted to 586. In addition, the inhibition in assay [1] was 0% (inactive); in assay [3], -56.9% (inactive); in assay [7], 12.5% (inactive); in assay [8], 30.7% (inactive). Also, in assay [2], the inhibition of aggregation is -3.9% (inactive). The results for the nuclei count in assay [2] and in assay [3] were 102% and 123%, respectively. Moreover, in assay [4], the fluorescence slope is -0.596 (inactive). Besides, the NADPH fluorescence slope in assay [5] was 7.2e-08 (inactive). Also, in assay [6], the slope was 0.00654 (inactive).

For `COc1ccc(C)cc1NCc1cccc(OC)c1OC`, the cell count in assay [1] turned out to be 335. Moreover, the inhibition was -7% (inactive) in assay [1], -41.1% (inactive) in assay [3], -7.74% (inactive) in assay [7] and 24.1% (inactive) in assay [8]. Moreover, the inhibition of aggregation in assay [2] is 7% (inactive). Moreover, the nuclei count in assay [2] was found to be 111%; in assay [3] it was 110%. The fluorescence slope in assay [4] is -0.496 (inactive). Moreover, the NADPH fluorescence slope in assay [5] is -2.7e-05 (inactive). Moreover, in assay [6], the slope was 0.00476 (inactive).

Usually inhibition stands for the relative decrease from the control value, in per cent.
